In PubChem BioAssay AID504809 (National Center for Advancing Translational Sciences (NCATS), 2011):
Results filed as inconclusive are left out. Active and inactive are the calls of the source. Calls follow the shape of the dose curve; as a rule, active = well fitted curve in the direction sought with a large enough effect; inconclusive = small, poorly fitted or top-dose-only effect, or another doubt; inactive = no such curve, though single readings can be large or run the other way.

Assay: Followup screen for small molecules that induce DNA re-replication in MCF 10A normal breast cells
Details: MCF 10A DNA re-replication, Hoechst nuclear intensity, 48 h; series mostly up to 46.1 µM
Source text: NIH Molecular Libraries Probe Production Network [MLPCN] NIH Chemical Genomics Center [NCGC] MLPCN Grant: Fast Track K99 CA136555 Assay Provider: Melvin DePamphilis, NICHD, NIH Assay Overview Eukaryotic cells normally restrict genome duplication to once per cell division. When this process is aberrant, DNA re-replication occurs when cells reinitiate DNA replication before the first round of replication is complete. DNA re-replication induces the DNA damage response, arrests cell proliferation, and triggers apoptosis. The cell cycle components cyclin A, Cdt-1, Cdc6 and geminin are critical regulators of this process and their misregulation results in DNA re-replication in normal and cancer cells. To identify compounds that induce re-replication in normal cells, an image-based assay was used to measure DNA content of nuclei, as detected by the fluorescent DNA binding dye, Hoechst. Cell nuclei were imaged by a fluorescence scanning plate imager and compounds that induce DNA re-replication were identified by the increase of nuclei with elevated fluorescence intensity.
Assay Protocol Summary For screening, 250 cells in 5 uL/well were dispensed into black clear 1536-well plates (Aurora) using a solenoid-based dispenser. Following transfer of 23 nL compound or DMSO vehicle by a pin tool, the plates were incubated 48 hr at 37 C and 5% CO2. After addition of 1 uL/well Hoescht stain, the plates were incubated 40 min at 37 C, 5% CO2 and total intensity of fluorescent objects (nuclei) were enumerated by an Acumen Explorer Ex3 (TTP LabTech) fluorescence scanning plate imager (405 nm excitation, 500-530 nm emission). Keywords: NIH Roadmap, MLPCN, MLI, MLSMR, qHTS, NCGC, DNA replication, cancer
With `CC(=O)[O-].CS(C)=O.[Cu+]` the Potency was “inactive”.
For `CCN(CC)C(=S)SSC(=S)N(CC)CC.[Cl-].[Cl-].[Cu+2]`, the Potency was 95 nM (active).
For `CS(C)=O.[Cl-].[Cl-].[Cu+2]`, the Potency was “inactive”.
In the case of `CCN(CC)C(=S)SSC(=S)N(CC)CC`, the Potency is reported as 21300 nM (active).
For `CC(=O)[O-].CCN(CC)C(=S)SSC(=S)N(CC)CC.[Cu+]`, the Potency was 190 nM (active).
